# Test results: PubChem BioAssay (NCATS)
# Inconclusive results are not listed. Where a call stands in place of a potency, no number is given. Unmarked numbers belong to inactive results. Activity calls are given as the source filed them. The call rests on the fitted dose curve; in most records, active means well fitted curve in the direction sought with a large enough effect; inconclusive means small, poorly fitted or top-dose-only effect, or another doubt; inactive means no such curve, though single readings can be large; an effect the other way counts as inactive or inconclusive.
# Tests used:
# [1] = molecular target: Aldehyde dehydrogenase, mitochondrial (Homo sapiens) (UniProt P05091); assay: qHTS for Inhibitors of the Aldehyde Dehydrogenase Family (ALDH2) Primary screen (AID 2061308); further: nearly all actives have a fitted effect of over 55% in size
# [2] = molecular target: Retinaldehyde dehydrogenase 3 (Homo sapiens) (UniProt P47895); assay: qHTS for Inhibitors of the Aldehyde Dehydrogenase Family (ALDH1A3) Primary screen (AID 2061315)
Structure (SMILES),Potency [1],Potency [2],"activity change, negative = inhibition [1]","activity change, negative = inhibition [2]"
CC(C)(C)c1cccc(-n2cnc3cc(C(=O)N4CCCCC4)ccc32)c1,inactive,inactive,–,–
COc1cccc(O)c1CNc1ccc(S(=O)(=O)Nc2nccs2)cc1,inactive,inactive,–,–
Cc1sc(NC(=O)Cc2ccc3c(c2)OCO3)nc1-c1ccc2c(c1)CCN2C(=O)c1ccccc1F,inactive,inactive,–,–
COc1ccc(N2C[C@]34C=C[C@H](O3)C(C(=O)O)C4C2=O)cc1 (stereo not given in full),inactive,inactive,–,–
CCN(CC)CCCCn1c(-c2ccccc2)nc2c(NC3CCCCC3)nc(C)nc21,inactive,inactive,–,–
O=[N+]([O-])c1ccccc1S(=O)(=O)N1CCN(S(=O)(=O)c2ccc3c(c2)OCCO3)CC1,inactive,inactive,–,–
Cc1ccc(NC(=O)c2cnn3c(C)cc(C)nc23)cc1,inactive,inactive,–,–
Cc1ccccc1C(=O)NCC(=O)OC(C(=O)Nc1cc(C(F)(F)F)ccc1Cl)c1ccccc1 (stereo not given),inactive,inactive,–,–
COc1cccc(C2c3c(ncn(-c4ccccc4C(C)(C)C)c3=N)Oc3ccc4ccccc4c32)c1 (stereo not given),inactive,inactive,–,–
CC(C)(C)c1ccc(-c2nc(SCCCOc3ccccc3)n3[nH]c(=O)cc3n2)cc1,inactive,inactive,–,–
Fc1ccc(Nc2nc(-c3ccnc(C(F)(F)F)c3)nc3ccccc23)cc1F,inactive,inactive,–,–
COc1ccc(-c2nnc3n2N=C(c2ccc(OC)c(OC)c2)CS3)c(OC)c1,inactive,inactive,–,–
O=C(O)c1ccc(-c2noc(-c3cccc(C(F)(F)F)c3)n2)cc1,inactive,inactive,–,–
COc1ccc(-c2csc(N3CCC(C(N)=O)CC3)n2)cc1OC,inactive,inactive,–,–
COc1ccc2[nH]c(=O)c3c(c2c1)OC(C)(C)C=C3,inactive,inactive,–,–
Cc1ccc(-c2cc(C(=O)Nc3ccn[nH]3)c3ccccc3n2)cc1C,inactive,inactive,–,–
CC1=C(C(=O)Nc2nc3ccccc3s2)C2(CCCC2)N=C(Nc2nc3ccccc3o2)N1,inactive,inactive,–,–
O=C(OCC#CCSc1nnc(-c2c[nH]c3ccccc23)o1)c1ccc(F)cc1,inactive,inactive,–,–
CCCCNc1nc(C)nc2c1nc(-c1ccccc1)n2C1CCN(Cc2ccccc2)C1 (stereo not given),inactive,inactive,–,–
COc1cccc(C2c3c(ncn(Cc4cccs4)c3=N)Oc3ccc4ccccc4c32)c1 (stereo not given),inactive,inactive,–,–
C=CCNc1oc(-c2ccc(F)cc2)nc1C#N,inactive,inactive,–,–
Cc1ccc(C(=O)[C@H]2CC[C@@H](C(=O)Nc3ccc(S(=O)(=O)Nc4nccs4)cc3)C2)cc1C,inactive,inactive,–,–
Cc1ccc(C)c(OCCn2c(CCNC(=O)C3CCCCC3)nc3ccccc32)c1,inactive,inactive,–,–
CCOC(=O)CCCC(=O)Nc1ncnc2c1C(c1ccccc1)c1c(ccc3ccccc13)O2 (stereo not given),inactive,inactive,–,–
CCOc1ccc(CCNC(=O)c2cnon2)cc1OCC,inactive,inactive,–,–
c1nc(NCCCN2CCCCC2)c2cc(-c3ccc4c(c3)OCO4)ccc2n1,inactive,inactive,–,–
c1cncc(-c2ccc(CNc3nc(-n4ccnc4)nc4ccccc34)cc2)c1,inactive,inactive,–,–

Structure (SMILES),Potency [1],Potency [2],"activity change, negative = inhibition [1]","activity change, negative = inhibition [2]"
c1nc(NCc2ccc3c(c2)OCO3)c2cc(-c3ccc4c(c3)OCCO4)ccc2n1,inactive,inactive,–,–
O=C(OCC#CCSc1nnc(-c2ccccc2)o1)c1ccc(F)cc1,inactive,inactive,–,–
COc1c2cc(c(O)c1OC)CCCCC(O)CCc1ccc(O)c-2c1 (stereo not given),inactive,inactive,–,–
O=C(NC1CCCc2c1cnn2-c1ccc(F)cc1F)C1CCCCN1 (stereo not given),inactive,inactive,–,–
O=C1CCc2cc(Cl)c(S(=O)(=O)Nc3ccc(Cl)c(Cl)c3)cc2N1,inactive,inactive,–,–
NC(=O)C1CCN(c2nc(-c3ccc(OCc4ccccc4)cc3)cs2)CC1,inactive,inactive,–,–
Cc1cc(C)nc(NC(=S)N2CCN(c3ncnc4sccc34)CC2)c1,inactive,inactive,–,–
O=C(Cn1nc(C2CCCCC2)ccc1=O)NCCc1ccccc1,inactive,inactive,–,–
Cc1ccc(S(=O)(=O)Nc2cnccc2C(=O)Nc2nc(-c3ccc(Cl)c(Cl)c3)cs2)cc1,inactive,inactive,–,–
C[C@@H]1O[C@@H](O[C@H]2[C@@H](OC(=O)[C@]34CCC(C)(C)CC3C3=CCC5[C@@]6(C)C[C@H](O)[C@H](O[C@@H]7O[C@H](CO)[C@@H](O)[C@H](O)[C@H]7O[C@@H]7OC[C@@H](O)[C@H](O)[C@H]7O)[C@@](C)(C(=O)O)C6CC[C@@]5(C)[C@]3(C)CC4)OC[C@H](O)[C@@H]2O)[C@H](O)[C@H](O)[C@H]1O[C@@H]1OC[C@@H](O)[C@H](O)[C@H]1O (stereo not given in full),–,–,6.76% [at 11.2 µM],0.185% [at 11.2 µM]
COc1ccccc1-c1nnc(SCC#CCOC(=O)c2ccc(F)cc2)o1,inactive,inactive,–,–
Cc1cc2c(s1)c1cnn(Cc3cccc(C(F)(F)F)c3F)c(=O)c1n2C,inactive,inactive,–,–
CCC(Nc1ncnc2ccc(-c3c(C)noc3C)cc12)c1ccccc1 (stereo not given),inactive,inactive,–,–
COc1ccc(CCc2nc3c(C)c(-c4c(C)noc4C)c(C)cc3n2CCN2CCOCC2)cc1,inactive,inactive,–,–
Fc1cc(Nc2nc(-c3ccncc3)nc3ccccc23)ccc1-c1ccc2[nH]ncc2c1,inactive,inactive,–,–
C=C1C(=O)OC2/C=C(\COC(C)=O)CC/C=C(\C=O)CC(OC(=O)C(C)CC)C12 (stereo not given),inactive,inactive,–,–
Cc1cc(NC(=O)Nc2nnc(C3CCCCC3)s2)ccc1Br,inactive,inactive,–,–
Cn1cnc(S(=O)(=O)Nc2cnccc2C(=O)Nc2nc(-c3ccccc3)cs2)c1,inactive,inactive,–,–
CCCn1c(C)nc2c(NC3CCN(Cc4ccccc4)CC3)nc(C)nc21,inactive,inactive,–,–
Cc1nnc(-c2cnn(C)c2N)n1CCCn1cccc1,inactive,inactive,–,–
COc1cccc(C2C(C#N)=C(NC(=O)NCc3ccccc3)Oc3ccc4ccccc4c32)c1 (stereo not given),inactive,inactive,–,–
Cc1cn([C@H]2C[C@H](N[S+](=O)([O-])Cc3ccccc3)[C@@H](CO)O2)c(=O)[nH]c1=O,inactive,inactive,–,–
Cc1ccccc1-c1nnc(NC(=O)Nc2ccc3ccccc3c2)s1,inactive,inactive,–,–
O=C(Nc1cccc(-c2nn3c(=O)cc(N4CCNCC4)nc3s2)c1)C1CCNCC1,inactive,inactive,–,–
CC(=O)Nc1sc2c(c1-c1nc3ccccc3s1)CCNC2,inactive,inactive,–,–
COc1cc(OC)c(C(CC(=O)N2CC(C)CC(C)C2)c2ccc3c(c2)OCO3)c(OCC#N)c1 (stereo not given),inactive,inactive,–,–
CCn1c2ccccc2c2cc(Nc3ccnc(NCCCN4CCOCC4)n3)ccc21,inactive,inactive,–,–

Structure (SMILES),Potency [1],Potency [2],"activity change, negative = inhibition [1]","activity change, negative = inhibition [2]"
CN(C)CCNc1ncnc2ccc(-c3ccc4c(c3)OCO4)cc12,inactive,inactive,–,–
COc1cc(C2CC(=O)Nc3c2cc(Br)c2ccccc32)cc(OC)c1OC (stereo not given),inactive,inactive,–,–
CCc1cccc(CC)c1OCc1cc(C2Nc3ccccc3C(=O)N2Cc2ccco2)ccc1OC (stereo not given),inactive,inactive,–,–
O=S(=O)(Nc1nccs1)c1ccc(NCc2cc(F)ccc2O)cc1,inactive,inactive,–,–
Cc1cc2c(s1)c1cnn(Cc3ccc(F)c(F)c3)c(=O)c1n2C,inactive,inactive,–,–
CCCn1c(-c2ccc(F)cc2)nc2c(NCCCN3CCCCC3C)nc(C)nc21 (stereo not given),inactive,inactive,–,–
Cc1cc(N[S+](=O)([O-])c2ccc(NC(=O)Cc3ccc(F)c(C)c3)cc2)no1,inactive,inactive,–,–
O=C(Nc1ccc(F)c(F)c1)Nc1nnc(-c2ccncc2)s1,inactive,inactive,–,–
Oc1c(C(Nc2ccccn2)c2ccccc2)cc(Cl)c2cccnc12 (stereo not given),inactive,inactive,–,–
Cc1cn(-c2cccc(NC(=O)c3ccc(C)c(Nc4nccc(-c5cccnc5)n4)c3)c2)cn1,inactive,inactive,–,–
Cc1nnc(-c2ccccc2[N+](=O)[O-])n1CCCn1ccnc1,inactive,inactive,–,–
CCC(=O)NC(c1ccco1)c1cc([N+](=O)[O-])c2cccnc2c1O (stereo not given),inactive,inactive,–,–
O=C(NCCc1ccccc1)C1CCN(c2nc(-c3ccc(Br)cc3)cs2)CC1,inactive,inactive,–,–
C#CCCC(=O)Nc1sc2c(c1-c1nc3ccccc3s1)CCN(C(C)C)C2,inactive,inactive,–,–
Cc1ccc(-c2cc(C(=O)NCc3ccc(S(N)(=O)=O)cc3)c3ccccc3n2)cc1C,inactive,inactive,–,–
O=C(Nc1ccc(Br)cc1)Nc1nnc(-c2ccncc2)s1,inactive,inactive,–,–
CC(=O)C1=C(O)C2c3c[nH]c4cccc(c34)CC2C(C)(C)N(C)C1=O (stereo not given),inactive,inactive,–,–
COC(=O)N[C@H](C(=O)N1[C@@H]2CC[C@@H](C2)[C@H]1c1nc2ccc(-c3ccc4c(c3)C(F)(F)c3cc(-c5cnc([C@@H]6CCC7(CC7)N6C(=O)[C@@H](NC(=O)OC)C(C)C)[nH]5)ccc3-4)cc2[nH]1)C(C)C,inactive,inactive,–,–
COc1cc(Cl)c(C)cc1NC(=O)C(OC(=O)CNC(=O)c1ccccc1)c1ccccc1 (stereo not given),inactive,inactive,–,–
CCCCNc1ncc2c(-c3ccc(S(=O)(=O)N4CCOCC4)cc3)nn(C3CCC(O)CC3)c2n1 (stereo not given),inactive,inactive,–,–
C=C1C(=O)O[C@@H]2C[C@H](C)[C@@H]3CC(=O)C(C)=C3C[C@H]12,inactive,inactive,–,–
O=C(Nc1ccc2ccccc2c1)Nc1cccc(-c2ccncc2)n1,inactive,inactive,–,–
COc1ccccc1-c1csc2ncnc(Sc3nnnn3C)c12,inactive,inactive,–,–
CCCn1c(C)nc2c(N(CCOC)CCOC)nc(C)nc21,inactive,inactive,–,–
O=C(CNC(=O)c1ccc(Cl)cc1)OC(C(=O)Nc1cc(C(F)(F)F)ccc1Cl)c1ccccc1 (stereo not given),inactive,inactive,–,–
O=C(CNC(=O)c1ccc(Cl)c(C(F)(F)F)c1)OC(C(=O)Nc1cc(C(F)(F)F)ccc1Cl)c1ccccc1 (stereo not given),inactive,inactive,–,–
